From PubChem BioAssay (NCATS)
Records with an inconclusive call do not appear. The source made the active and inactive calls. Unless noted, the call rests on the fitted dose curve; in most records, active means well fitted curve in the direction sought with a large enough effect; inconclusive means small, poorly fitted or top-dose-only effect, or another doubt; inactive means no such curve, though single readings can be large; an effect the other way counts as inactive or inconclusive.

Columns and labels:
[1] = Cell Viability - LYMP2-013 (AID 970); further: potency means the concentration at half of the fitted maximal effect; nearly all actives have a fitted effect of over 55% in size
Procedure, shortened: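 Acute toxicity was measured in human lymphoblastoid cells (2500/well) exposed to compound titrations for 24 hr, with ATP luminescence (CellTiter-Glo) as read-out and AC50 fitted by Hill equation.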

[2] = Cell Viability - LYMP2-015 (AID 971); further: potency means the concentration at half of the fitted maximal effect; nearly all actives have a fitted effect of over 55% in size
Procedure, shortened: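 Acute toxicity was scored as a concentration-dependent drop in intracellular ATP in lymphoblastoid cells after 24 hr compound exposure in complete medium. Detection used CellTiter-Glo luciferase luminescence.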

[3] = Cell Viability - LYMP2-017 (AID 972); further: potency means the concentration at half of the fitted maximal effect; nearly all actives have a fitted effect of over 55% in size
Procedure, shortened: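 Steps: plate 2500 lymphoblastoid cells per well; incubate 5 hr at 37 C; add compound across a concentration series and incubate 24 hr at 37 C; add CellTiter-Glo and read luminescence after 30 min at room temperature; fit Hill curves for AC50.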

[4] = Cell Viability - LYMP2-021 (AID 974);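 further: potency means the concentration at half of the fitted maximal effect; compound exposure lasts 24 hours at 37 °C; nearly all actives have a fitted effect of over 55% in size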
Procedure, shortened: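 Concentration-response cytotoxicity in a human lymphoblastoid line: 24 hr treatment at 37 C in complete culture medium, tetraoctylammonium bromide as positive control, luminescent ATP quantitation as viability measure.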

[5] = Cell Viability - LYMP2-023 (AID 975)
Procedure, shortened: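 Concentration-dependent drop in intracellular ATP measures acute cytotoxicity in a human lymphoblastoid line treated for 24 hours in complete culture medium. AC50 values are taken from Hill-equation fits of qHTS data.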

[6] = Cell Viability - LYMP2-025 (AID 976); further: potency means the concentration at half of the fitted maximal effect
Procedure, shortened: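 In qHTS format, LYMP2-025 lymphoblastoid cells in complete culture medium received compound for 24 hr; ATP-based CellTiter-Glo signal gave viability, with AC50 derived by Hill equation.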

[7] = Cell Viability - LYMP2-002 (AID 977);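 further: potency means the concentration at half of the fitted maximal effect; compound exposure lasted 24 h at 37 °C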
Procedure, shortened: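 Human lymphoblastoid LYMP2-002 cells, 2500 per well, exposed to compounds for 24 h at 37 C in complete medium; viability read as intracellular ATP by CellTiter-Glo luminescence, AC50 from Hill fits.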

[8] = Cell Viability - LYMP2-006 (AID 978); further: potency means the concentration at half of the fitted maximal effect; nearly all actives have a fitted effect of over 60% in size
Procedure, shortened: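 Concentration-dependent loss of intracellular ATP in a human lymphoblastoid line after 24 hr treatment at 37 C was measured by CellTiter-Glo luminescence, with AC50 values obtained from standard Hill-equation modelling.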

[9] = Cell Viability - LYMP2-007 (AID 979);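 further: potency means the concentration at half of the fitted maximal effect; cells exposed to compound for 24 h before reading; nearly all actives have a fitted effect of over 60% in size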
Procedure, shortened: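 Acute toxicity is scored as a concentration-dependent fall in intracellular ATP in human lymphoblastoid cells treated 24 hr at 37 C, measured by luciferase luminescence; Hill-equation modelling yields AC50.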

[10] = Cell Viability - LYMP2-008 (AID 980); further: potency means the concentration at half of the fitted maximal effect; nearly all actives have a fitted effect of over 60% in size
Procedure, shortened: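 Acute cytotoxicity is scored as concentration-dependent loss of cellular ATP in a human lymphoblastoid line after 24 hr treatment at 37 C. ATP is quantified by luciferase luminescence.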

[11] = Cell Viability - LYMP2-010 (AID 981)
Procedure, shortened: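 Acute toxicity is scored as a concentration-dependent loss of cellular ATP in human lymphoblastoid cells after 24 hr compound exposure in complete medium. Tetraoctylammonium bromide is the positive control.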

[12] = Cell Viability - LYMP2-014 (AID 983); further: potency means the concentration at half of the fitted maximal effect; nearly all actives have a fitted effect of over 50% in size
Procedure, shortened: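 Decrease in intracellular ATP after 24 hr treatment at 37 C, measured by luciferase luminescence, indicated cytotoxicity. Concentration-response data were fitted with the standard Hill equation to give AC50.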

[13] = Cell Viability - LYMP2-016 (AID 984)
Procedure, shortened: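 Acute toxicity in a Coriell human lymphoblastoid line is scored as loss of intracellular ATP over 24 h of treatment in complete medium. CellTiter-Glo signal is fitted across concentrations with the Hill equation to give AC50.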

[14] = Cell Viability - LYMP2-018 (AID 985);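 further: potency means the concentration at half of the fitted maximal effect; compound exposure lasted 24 hr at 37 °C; nearly all actives have a fitted effect of over 50% in size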
Procedure, shortened: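 Acute cytotoxicity is scored as a concentration-dependent drop in intracellular ATP after 24 hr exposure of the lymphoblastoid line in complete culture medium, measured by luciferase luminescence. Potency is expressed as AC50 from Hill modelling.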

[15] = Cell Viability - LYMP2-020 (AID 986)
Procedure, shortened: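 Acute cytotoxicity in a human lymphoblastoid line is scored as a concentration-dependent fall in cellular ATP after 24 hr at 37 C in complete medium. The positive control is tetraoctylammonium bromide, and potency is given as Hill-fit AC50.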

[16] = Cell Viability - LYMP2-022 (AID 987)
Procedure, shortened: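 Acute toxicity in a human lymphoblastoid line is scored as decreased intracellular ATP after 24 hr compound treatment at 37 C. ATP is measured by CellTiter-Glo luminescence; curves are fitted with the Hill equation to give AC50.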

[17] = Cell Viability - LYMP2-026 (AID 989); further: potency means the concentration at half of the fitted maximal effect; nearly all actives have a fitted effect of over 50% in size
Procedure, shortened: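 Concentration-dependent loss of intracellular ATP in human lymphoblastoid cells after 24 hr at 37 C, quantified by luciferase luminescence. AC50 derived from standard Hill equation.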

[18] = Cell Viability - LYMP1-002 - Assay at 24 hr (AID 993); further: potency means the concentration at half of the fitted maximal effect
Procedure, shortened: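 qHTS, LYMP1-002 lymphoblastoid, 24 h cpd, 37 C, CellTiter-Glo ATP luminescence; AC50 via Hill eq.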

[19] = Cell Viability - LYMP1-002 - Assay at 40 hr (AID 994); further: potency means the concentration at half of the fitted maximal effect; nearly all actives have a fitted effect of over 60% in size
Procedure, shortened: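 Viability in the human lymphoblastoid line was measured as intracellular ATP via CellTiter-Glo after 40 hr compound exposure. Tetraoctylammonium bromide served as positive control.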

[20] = biological target: Bile acid receptor (Homo sapiens) (UniProt Q96RI1); test: qHTS assay for small molecule antagonists of farnesoid X receptor signaling (AID 588526; calls by dose curve; further: on the % scale 0 is the no-effect control and ±100 the full control effect)
Procedure, shortened: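 Antagonist mode: titrated compounds tested against chenodeoxycholic acid stimulation (normalized to 50 uM CDCA and DMSO) in GeneBLAzer HEK293T cells for 16 h. Beta-lactamase read by CCF4 fluorescence; IC50 from Hill fits.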

[21] = biological target: Peroxisome proliferator-activated receptor gamma (Homo sapiens) (UniProt P37231); test: qHTS assay for small molecule agonists of peroxisome proliferator-activated receptor gamma signaling (AID 588536; active means well fitted curve in the direction sought with a large enough effect in the signal ratio, with a control signal flat, not every such curve was filed as active; the % refers to the signal ratio;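 further: 0% = DMSO basal wells and 100% = rosiglitazone at 2 µM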)
Procedure, shortened: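 GeneBLAzer PPAR-gamma-UAS-bla HEK293 cells in 1% charcoal/dextran-treated FBS medium were treated 16 h at 37 C with compounds. Beta-lactamase activity was read by CCF4 ratio (460/530 nm). Response was normalized to 2 uM rosiglitazone (100%) and DMSO, then Hill-fitted for EC50 and efficacy.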

[22] = qHTS assay for small molecule agonists of the antioxidant response element (ARE) signaling pathway (AID 651741; active means well fitted activation curve with a large enough effect in the signal ratio; the % refers to the signal ratio; further: potency means the concentration at half of the fitted maximal effect)
Procedure, shortened: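 HepG2 ARE-bla cells plated at 2,000 cells/well and incubated 5 h at 37 C/5% CO2 received 23 nL compound in DMSO. After 16 h at 37 C, LiveBLAzer B/G FRET substrate was applied for 2 h at room temperature and fluorescence read.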

[23] = qHTS assay for small molecule activators of the p53 signaling pathway (AID 651743; active means well fitted activation curve with a large enough effect in the signal ratio, not every such curve was filed as active; the % refers to the signal ratio; further: series mostly up to about 92 µM; % of control where 0% means no effect); conditions: HCT-116 p53RE-bla, beta-lactamase FRET ratio, 16 h; activation: active compounds read high
Procedure, shortened: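 HCT-116 p53RE-bla, 4,000 cells/well; 5 h settle; cpd/DMSO 16 h, 37 C; LiveBLAzer B/G 2 h RT; fluorescence intensity.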

[24] = qHTS assay for small molecule disruptors of the mitochondrial membrane potential - 1 hr assay (AID 651754; calls by dose curve; further: potency means the concentration at half of the fitted maximal effect; nearly all actives have a fitted effect of over 35% in size)
Procedure, shortened: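 Steps: seed HepG2 cells and let attach overnight; pin-transfer compound or vehicle; incubate 1 hr at 37C; add Mito-MPS dye for 30 min; read two-channel fluorescence for monomer and aggregate forms.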

[25] = qHTS assay for small molecule disruptors of the mitochondrial membrane potential - 5 hr assay (AID 651755; calls by dose curve; further: potency means the concentration at half of the fitted maximal effect; nearly all actives have a fitted effect of over 40% in size)
Procedure, shortened: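 HepG2 cells (2,000/well), attached overnight, exposed to compound 5 hr at 37C, then Mito-MPS dye 30 min. Fluorescence read for monomers (490/535 nm) and aggregates (540/590 nm).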

[26] = qHTS assay for environmental chemicals that activate the Aryl hydrocarbon Receptor (AhR) signaling pathway (AID 651777); conditions: 1A2-DRE human hepatoma cells, luciferase, 24 h; activation: active compounds read high; further: % of control where 0% means no effect; nearly all actives have a fitted effect of over 15% in size
Procedure, shortened: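 Measured luciferase activity, read 30 min after One-Glo addition at room temperature, from human hepatoma cells bearing a dioxin response element–CYP1A2 promoter reporter and exposed to compound for 24 hr at 37 C.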

[27] = biological target: Peroxisome proliferator-activated receptor alpha (Homo sapiens) (UniProt Q07869); test: qHTS assay for small molecule agonists of the peroxisome proliferator-activated receptor alpha (PPARalpha) signaling pathway (AID 651778); conditions: PathHunter PPARalpha complementation, chemiluminescence, 6 h; max response: active compounds read high; further: % of control where 0% means no effect
Procedure, shortened: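 Enzyme-fragment complementation assay in which ligand-bound PPARalpha translocates and forms an active enzyme that generates chemiluminescence. Cells were plated overnight, exposed to compound for 6 hr at 37 C, and then given detection reagent for 60 min at room temperature.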

[28] = biological target: Nuclear receptor ROR-gamma (Homo sapiens) (UniProt P51449); test: qHTS assay for small molecule antagonists of the retinoid-related orphan receptor gamma (ROR-gamma) signaling pathway (AID 651802)
Procedure, shortened: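 Antagonism is scored as a fall in luminescence from a RORE-luciferase reporter in CHO cells expressing ROR under a TET-inducible promoter, measured 16hr after doxycycline induction in the presence of compound.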

[29] = qHTS assay for small molecule agonists of the antioxidant response element (ARE) signaling pathway measured by Nrf2-dependant transcriptional activity (AID 720636; active means well fitted curve in the direction sought with a large enough effect in the repeat runs; an effect the other way counts as inactive or inconclusive;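 further: HepG2 cells with an ARE-driven luciferase reporter; % of control where 0% means no effect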)
Procedure, shortened: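 In HepG2 cells engineered with an Nrf2-responsive luciferase gene, ARE induction was quantified as luminescence after 16 hr compound treatment at 37 C.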

[30] = qHTS assay for small molecule antagonists of the retinoid-related orphan receptor gamma (ROR-gamma) signaling pathway - cell viability counter screen (AID 720652; active means well fitted curve in the direction sought with a large enough effect in the repeat runs; an effect the other way counts as inactive or inconclusive;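 further: potency means the concentration at half of the fitted maximal effect; compound exposure lasted 16 hr before ATP read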)
Procedure, shortened: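 Cytotoxicity is quantified via intracellular ATP (CellTiter-Glo luminescence) in doxycycline-induced CHO ROR response element-luciferase reporter cells treated with compound for 16 hr at 37 C, 5% CO2.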

[31] = qHTS assay for cell viability of HEK293 cells (AID 743288); conditions: ATP luminescence (CellTiter-Glo), 18 h; max response: active compounds read low; further: potency means the concentration at half of the fitted maximal effect; nearly all actives have a fitted effect of over 50% in size
Procedure, shortened: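 The Tox21 protocol used parental HEK293 cells treated for 18 h at 37 C with compounds delivered by pintool; ATP-coupled luminescence after 30 min at room temperature gave viability.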

[32] = qHTS assay for small molecule activators of the human pregnane X receptor (PXR) signaling pathway (AID 720659; call rule not given here; further: 0% is about no effect)

Bile acid receptor (Homo sapiens), sequence (Q96RI1 whole entry, looked up): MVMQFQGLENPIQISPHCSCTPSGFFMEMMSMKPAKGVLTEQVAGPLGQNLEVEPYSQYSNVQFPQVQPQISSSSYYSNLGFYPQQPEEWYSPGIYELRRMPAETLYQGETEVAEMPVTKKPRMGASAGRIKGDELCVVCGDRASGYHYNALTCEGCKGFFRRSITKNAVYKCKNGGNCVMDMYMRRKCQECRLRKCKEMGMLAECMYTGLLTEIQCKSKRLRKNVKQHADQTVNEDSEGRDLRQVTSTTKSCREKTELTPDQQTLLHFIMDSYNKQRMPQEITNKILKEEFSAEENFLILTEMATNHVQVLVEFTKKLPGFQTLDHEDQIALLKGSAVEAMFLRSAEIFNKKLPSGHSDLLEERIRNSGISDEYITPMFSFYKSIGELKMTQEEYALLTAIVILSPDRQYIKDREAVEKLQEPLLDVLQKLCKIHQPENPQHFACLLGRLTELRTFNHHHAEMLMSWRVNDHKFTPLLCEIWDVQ
Peroxisome proliferator-activated receptor alpha (Homo sapiens), sequence (Q07869 whole entry, looked up, the tested form may be a part): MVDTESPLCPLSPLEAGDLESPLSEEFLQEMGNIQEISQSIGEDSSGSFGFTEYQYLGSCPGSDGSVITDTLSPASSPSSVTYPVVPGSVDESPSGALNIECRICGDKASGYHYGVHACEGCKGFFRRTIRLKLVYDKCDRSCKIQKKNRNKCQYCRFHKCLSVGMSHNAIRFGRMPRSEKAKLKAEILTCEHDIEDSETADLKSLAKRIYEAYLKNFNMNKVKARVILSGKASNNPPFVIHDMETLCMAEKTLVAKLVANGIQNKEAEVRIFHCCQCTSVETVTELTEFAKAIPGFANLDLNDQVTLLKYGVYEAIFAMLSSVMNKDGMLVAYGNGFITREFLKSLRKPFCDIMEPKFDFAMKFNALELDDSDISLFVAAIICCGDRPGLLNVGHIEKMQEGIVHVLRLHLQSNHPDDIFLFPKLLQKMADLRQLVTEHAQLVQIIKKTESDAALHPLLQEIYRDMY
Peroxisome proliferator-activated receptor gamma (Homo sapiens), sequence (P37231 whole entry, looked up): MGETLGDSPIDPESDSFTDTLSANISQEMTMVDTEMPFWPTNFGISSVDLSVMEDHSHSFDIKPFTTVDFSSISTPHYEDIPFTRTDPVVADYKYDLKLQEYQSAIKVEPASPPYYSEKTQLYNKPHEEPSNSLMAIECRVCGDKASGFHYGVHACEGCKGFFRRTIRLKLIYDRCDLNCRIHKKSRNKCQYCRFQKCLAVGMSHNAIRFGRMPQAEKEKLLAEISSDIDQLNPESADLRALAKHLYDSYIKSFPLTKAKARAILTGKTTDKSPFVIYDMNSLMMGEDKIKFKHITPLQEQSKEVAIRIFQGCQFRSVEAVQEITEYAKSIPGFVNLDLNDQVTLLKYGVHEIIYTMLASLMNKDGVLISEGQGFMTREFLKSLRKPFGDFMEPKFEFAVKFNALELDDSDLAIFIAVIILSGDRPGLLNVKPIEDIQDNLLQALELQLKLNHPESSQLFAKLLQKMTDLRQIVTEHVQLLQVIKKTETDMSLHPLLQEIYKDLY
Nuclear receptor ROR-gamma (Homo sapiens), sequence (P51449 whole entry, looked up): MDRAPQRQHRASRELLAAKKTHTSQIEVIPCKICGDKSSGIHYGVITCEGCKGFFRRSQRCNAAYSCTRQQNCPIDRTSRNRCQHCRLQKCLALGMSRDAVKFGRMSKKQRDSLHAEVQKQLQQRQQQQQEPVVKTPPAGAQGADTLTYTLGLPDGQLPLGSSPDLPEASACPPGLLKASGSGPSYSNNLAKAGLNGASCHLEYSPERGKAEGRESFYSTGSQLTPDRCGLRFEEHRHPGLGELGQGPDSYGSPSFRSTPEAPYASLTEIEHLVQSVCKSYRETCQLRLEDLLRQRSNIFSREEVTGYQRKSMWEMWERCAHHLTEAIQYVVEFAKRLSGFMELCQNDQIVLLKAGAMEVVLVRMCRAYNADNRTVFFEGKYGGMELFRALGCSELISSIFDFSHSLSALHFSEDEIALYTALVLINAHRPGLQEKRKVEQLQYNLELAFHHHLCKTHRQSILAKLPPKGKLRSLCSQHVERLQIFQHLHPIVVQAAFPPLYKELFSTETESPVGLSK

N=C1C=CC(=C(c2ccc(N)cc2)c2ccc(N)cc2)C=C1
inactive: Potency [20] | outcome [21] | activation [23] 11.1% | activation [26] 3.01% | max response [27] -9.83% | Potency [29] | outcome [32]
active: Potency [1] 12.6 µM | Potency [2] 10 µM | Potency [3] 12.6 µM | Potency [4] 7.94 µM | Potency [5] 10 µM | Potency [6] 10 µM | Potency [7] 7.94 µM | Potency [8] 10 µM | Potency [9] 7.94 µM | Potency [10] 7.94 µM | Potency [11] 7.94 µM | Potency [12] 7.94 µM | Potency [13] 7.94 µM | Potency [14] 7.94 µM | Potency [15] 3.98 µM | Potency [16] 3.16 µM | Potency [17] 7.94 µM | Potency [18] 12.6 µM | Potency [19] 15.8 µM | Potency [22] 42.2 µM | Potency [24] 1.33 µM | Potency [25] 0.531 µM | Potency [28] 6.68 µM | Potency [30] 18.8 µM | Potency [31] 31.6 µM
